Key:
[1] = molecular target: Mast/stem cell growth factor receptor Kit (Homo sapiens) (UniProt P10721); settings: at 1 µM
[2] = system: Mast/stem cell growth factor receptor Kit (Homo sapiens), P10721 [D816V]; settings: at 0.1 µM
[3] = system: Mast/stem cell growth factor receptor Kit (Homo sapiens), P10721 [D816V]; settings: at 1 µM
[4] = system: Mast/stem cell growth factor receptor Kit (Homo sapiens), P10721 [T670I]; settings: at 0.1 µM
[5] = system: Mast/stem cell growth factor receptor Kit (Homo sapiens), P10721 [T670I]; settings: at 1 µM
[6] = system: Mast/stem cell growth factor receptor Kit (Homo sapiens), P10721 [V560G]; settings: at 0.1 µM
Sequence of Mast/stem cell growth factor receptor Kit (Homo sapiens), P10721 [V560G] (P10721 whole entry V560G): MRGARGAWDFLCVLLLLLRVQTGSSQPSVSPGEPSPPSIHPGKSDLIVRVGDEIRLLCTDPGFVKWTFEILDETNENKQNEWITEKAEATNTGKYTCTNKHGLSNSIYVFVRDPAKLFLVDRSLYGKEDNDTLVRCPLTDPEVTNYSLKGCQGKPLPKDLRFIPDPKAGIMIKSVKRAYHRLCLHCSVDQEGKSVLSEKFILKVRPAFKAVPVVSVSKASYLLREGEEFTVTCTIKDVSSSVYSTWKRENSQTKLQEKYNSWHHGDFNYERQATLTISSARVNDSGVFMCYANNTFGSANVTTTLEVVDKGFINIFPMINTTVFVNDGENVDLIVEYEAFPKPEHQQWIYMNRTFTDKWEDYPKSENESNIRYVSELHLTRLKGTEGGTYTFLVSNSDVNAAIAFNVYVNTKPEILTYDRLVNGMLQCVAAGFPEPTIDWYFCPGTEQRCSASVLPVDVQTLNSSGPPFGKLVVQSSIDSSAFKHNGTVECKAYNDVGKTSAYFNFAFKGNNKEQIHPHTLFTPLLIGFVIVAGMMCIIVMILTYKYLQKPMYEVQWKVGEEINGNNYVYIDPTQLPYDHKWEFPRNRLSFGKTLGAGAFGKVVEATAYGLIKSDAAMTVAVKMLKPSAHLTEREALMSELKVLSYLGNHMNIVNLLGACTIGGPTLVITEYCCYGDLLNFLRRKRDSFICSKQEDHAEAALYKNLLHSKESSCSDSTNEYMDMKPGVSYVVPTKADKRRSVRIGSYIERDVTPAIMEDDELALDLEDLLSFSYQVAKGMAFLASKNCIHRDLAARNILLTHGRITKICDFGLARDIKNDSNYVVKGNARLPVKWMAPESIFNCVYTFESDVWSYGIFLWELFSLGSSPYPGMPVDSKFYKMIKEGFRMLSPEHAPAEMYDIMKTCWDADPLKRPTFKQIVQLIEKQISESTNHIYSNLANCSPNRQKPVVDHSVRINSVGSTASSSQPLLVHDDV

[7] = system: Mast/stem cell growth factor receptor Kit (Homo sapiens), P10721 [V560G]; settings: at 1 µM
[8] = molecular target: Tyrosine-protein kinase Lck (Homo sapiens) (UniProt P06239); settings: at 0.1 µM
Sequence of Tyrosine-protein kinase Lck (Homo sapiens) (P06239 2-509 limits assumed): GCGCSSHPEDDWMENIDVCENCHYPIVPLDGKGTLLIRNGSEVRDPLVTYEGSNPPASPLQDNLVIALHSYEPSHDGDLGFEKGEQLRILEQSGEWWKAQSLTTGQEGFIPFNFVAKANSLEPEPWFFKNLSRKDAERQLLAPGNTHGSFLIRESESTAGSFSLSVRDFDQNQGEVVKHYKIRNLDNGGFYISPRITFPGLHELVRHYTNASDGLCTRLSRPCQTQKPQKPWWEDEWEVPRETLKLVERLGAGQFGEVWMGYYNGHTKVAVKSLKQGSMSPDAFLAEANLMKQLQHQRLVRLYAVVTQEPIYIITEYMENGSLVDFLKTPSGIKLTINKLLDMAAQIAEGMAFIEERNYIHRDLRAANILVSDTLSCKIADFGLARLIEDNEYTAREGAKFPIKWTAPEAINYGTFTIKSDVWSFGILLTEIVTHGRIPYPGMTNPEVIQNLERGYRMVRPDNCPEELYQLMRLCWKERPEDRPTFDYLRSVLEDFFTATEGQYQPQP

[9] = molecular target: Tyrosine-protein kinase Lck (Homo sapiens) (UniProt P06239); settings: at 1 µM
[10] = molecular target: Leukocyte tyrosine kinase receptor (Homo sapiens) (UniProt P29376); settings: at 0.1 µM
Sequence of Leukocyte tyrosine kinase receptor (Homo sapiens) (P29376 whole entry): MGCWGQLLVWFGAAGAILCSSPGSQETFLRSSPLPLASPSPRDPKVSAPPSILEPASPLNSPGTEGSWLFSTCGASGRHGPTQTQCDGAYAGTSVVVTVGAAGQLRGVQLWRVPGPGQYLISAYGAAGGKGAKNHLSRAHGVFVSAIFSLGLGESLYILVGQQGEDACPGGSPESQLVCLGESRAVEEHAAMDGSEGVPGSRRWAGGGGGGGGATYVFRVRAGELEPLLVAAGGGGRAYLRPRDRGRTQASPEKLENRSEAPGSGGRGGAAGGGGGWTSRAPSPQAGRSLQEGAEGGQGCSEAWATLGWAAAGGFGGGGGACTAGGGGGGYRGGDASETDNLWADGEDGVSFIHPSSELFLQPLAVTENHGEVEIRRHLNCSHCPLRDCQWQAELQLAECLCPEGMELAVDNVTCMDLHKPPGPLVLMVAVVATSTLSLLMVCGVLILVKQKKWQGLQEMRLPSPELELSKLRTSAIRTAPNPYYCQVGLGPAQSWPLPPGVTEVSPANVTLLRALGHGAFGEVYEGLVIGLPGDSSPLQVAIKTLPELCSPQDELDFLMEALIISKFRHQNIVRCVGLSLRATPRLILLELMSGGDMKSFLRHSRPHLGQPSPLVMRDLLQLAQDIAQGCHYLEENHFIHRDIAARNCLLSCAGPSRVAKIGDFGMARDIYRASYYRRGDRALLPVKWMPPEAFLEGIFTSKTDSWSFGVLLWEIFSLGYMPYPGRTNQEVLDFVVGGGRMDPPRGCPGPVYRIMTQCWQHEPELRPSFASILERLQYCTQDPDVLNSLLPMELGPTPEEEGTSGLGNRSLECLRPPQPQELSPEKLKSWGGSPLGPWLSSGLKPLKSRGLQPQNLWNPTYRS

[11] = molecular target: Leukocyte tyrosine kinase receptor (Homo sapiens) (UniProt P29376); settings: at 1 µM
[12] = molecular target: Tyrosine-protein kinase Lyn (Homo sapiens) (UniProt P07948); settings: at 0.1 µM
Sequence of Tyrosine-protein kinase Lyn (Homo sapiens) (P07948 2-512 limits assumed): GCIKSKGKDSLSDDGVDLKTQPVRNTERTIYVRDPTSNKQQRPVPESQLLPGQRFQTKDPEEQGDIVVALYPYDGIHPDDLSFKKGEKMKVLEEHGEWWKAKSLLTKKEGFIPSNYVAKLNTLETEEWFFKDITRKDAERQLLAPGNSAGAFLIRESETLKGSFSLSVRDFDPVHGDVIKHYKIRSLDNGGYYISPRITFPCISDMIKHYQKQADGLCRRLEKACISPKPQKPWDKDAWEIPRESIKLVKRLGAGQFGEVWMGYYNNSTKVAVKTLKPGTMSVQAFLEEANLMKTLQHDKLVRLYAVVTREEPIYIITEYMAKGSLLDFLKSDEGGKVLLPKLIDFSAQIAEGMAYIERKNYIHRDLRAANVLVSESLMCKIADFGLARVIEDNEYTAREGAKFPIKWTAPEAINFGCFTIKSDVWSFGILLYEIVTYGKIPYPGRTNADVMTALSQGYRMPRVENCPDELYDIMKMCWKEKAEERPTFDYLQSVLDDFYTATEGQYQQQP

[13] = molecular target: Tyrosine-protein kinase Lyn (Homo sapiens) (UniProt P07948); settings: at 1 µM
[14] = molecular target: Tyrosine-protein kinase Lyn (Homo sapiens) (UniProt P07948); settings: at 0.1 µM; remark: listed apart in the source
[15] = molecular target: Tyrosine-protein kinase Lyn (Homo sapiens) (UniProt P07948); settings: at 1 µM; remark: listed apart in the source
[16] = molecular target: T1, Tyrosine-protein kinase Mer (Homo sapiens) (UniProt Q12866); settings: at 0.1 µM
T1 sequence (whole entry): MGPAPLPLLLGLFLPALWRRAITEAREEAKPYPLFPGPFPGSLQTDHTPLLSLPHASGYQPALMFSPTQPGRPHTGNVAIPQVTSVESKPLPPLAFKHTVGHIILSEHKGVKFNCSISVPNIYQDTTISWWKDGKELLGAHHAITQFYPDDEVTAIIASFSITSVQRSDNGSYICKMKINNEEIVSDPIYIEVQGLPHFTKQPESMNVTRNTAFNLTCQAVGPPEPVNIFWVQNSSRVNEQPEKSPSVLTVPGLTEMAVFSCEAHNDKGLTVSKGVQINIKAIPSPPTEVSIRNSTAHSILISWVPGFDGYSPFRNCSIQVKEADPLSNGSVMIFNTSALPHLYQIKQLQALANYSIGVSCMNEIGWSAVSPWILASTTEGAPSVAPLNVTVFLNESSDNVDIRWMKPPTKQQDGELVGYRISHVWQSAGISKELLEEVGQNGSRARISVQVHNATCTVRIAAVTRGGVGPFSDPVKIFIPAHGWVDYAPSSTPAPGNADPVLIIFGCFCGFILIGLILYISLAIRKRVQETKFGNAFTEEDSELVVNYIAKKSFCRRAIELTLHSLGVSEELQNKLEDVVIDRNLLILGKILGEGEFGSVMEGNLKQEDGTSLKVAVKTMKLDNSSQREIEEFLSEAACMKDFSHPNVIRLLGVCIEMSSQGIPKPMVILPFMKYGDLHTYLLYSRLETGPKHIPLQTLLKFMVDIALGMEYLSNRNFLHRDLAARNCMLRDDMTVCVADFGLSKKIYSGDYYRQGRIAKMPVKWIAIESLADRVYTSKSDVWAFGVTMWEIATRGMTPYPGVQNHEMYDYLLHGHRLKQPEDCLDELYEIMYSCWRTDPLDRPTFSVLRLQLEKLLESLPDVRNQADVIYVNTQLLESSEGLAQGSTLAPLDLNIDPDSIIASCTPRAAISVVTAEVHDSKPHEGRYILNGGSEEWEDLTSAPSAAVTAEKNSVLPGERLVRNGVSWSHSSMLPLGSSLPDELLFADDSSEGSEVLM

[17] = molecular target: T1, Tyrosine-protein kinase Mer (Homo sapiens); settings: at 1 µM
[18] = molecular target: Hepatocyte growth factor receptor (Homo sapiens) (UniProt P08581); settings: at 0.1 µM
Sequence of Hepatocyte growth factor receptor (Homo sapiens) (P08581 whole entry): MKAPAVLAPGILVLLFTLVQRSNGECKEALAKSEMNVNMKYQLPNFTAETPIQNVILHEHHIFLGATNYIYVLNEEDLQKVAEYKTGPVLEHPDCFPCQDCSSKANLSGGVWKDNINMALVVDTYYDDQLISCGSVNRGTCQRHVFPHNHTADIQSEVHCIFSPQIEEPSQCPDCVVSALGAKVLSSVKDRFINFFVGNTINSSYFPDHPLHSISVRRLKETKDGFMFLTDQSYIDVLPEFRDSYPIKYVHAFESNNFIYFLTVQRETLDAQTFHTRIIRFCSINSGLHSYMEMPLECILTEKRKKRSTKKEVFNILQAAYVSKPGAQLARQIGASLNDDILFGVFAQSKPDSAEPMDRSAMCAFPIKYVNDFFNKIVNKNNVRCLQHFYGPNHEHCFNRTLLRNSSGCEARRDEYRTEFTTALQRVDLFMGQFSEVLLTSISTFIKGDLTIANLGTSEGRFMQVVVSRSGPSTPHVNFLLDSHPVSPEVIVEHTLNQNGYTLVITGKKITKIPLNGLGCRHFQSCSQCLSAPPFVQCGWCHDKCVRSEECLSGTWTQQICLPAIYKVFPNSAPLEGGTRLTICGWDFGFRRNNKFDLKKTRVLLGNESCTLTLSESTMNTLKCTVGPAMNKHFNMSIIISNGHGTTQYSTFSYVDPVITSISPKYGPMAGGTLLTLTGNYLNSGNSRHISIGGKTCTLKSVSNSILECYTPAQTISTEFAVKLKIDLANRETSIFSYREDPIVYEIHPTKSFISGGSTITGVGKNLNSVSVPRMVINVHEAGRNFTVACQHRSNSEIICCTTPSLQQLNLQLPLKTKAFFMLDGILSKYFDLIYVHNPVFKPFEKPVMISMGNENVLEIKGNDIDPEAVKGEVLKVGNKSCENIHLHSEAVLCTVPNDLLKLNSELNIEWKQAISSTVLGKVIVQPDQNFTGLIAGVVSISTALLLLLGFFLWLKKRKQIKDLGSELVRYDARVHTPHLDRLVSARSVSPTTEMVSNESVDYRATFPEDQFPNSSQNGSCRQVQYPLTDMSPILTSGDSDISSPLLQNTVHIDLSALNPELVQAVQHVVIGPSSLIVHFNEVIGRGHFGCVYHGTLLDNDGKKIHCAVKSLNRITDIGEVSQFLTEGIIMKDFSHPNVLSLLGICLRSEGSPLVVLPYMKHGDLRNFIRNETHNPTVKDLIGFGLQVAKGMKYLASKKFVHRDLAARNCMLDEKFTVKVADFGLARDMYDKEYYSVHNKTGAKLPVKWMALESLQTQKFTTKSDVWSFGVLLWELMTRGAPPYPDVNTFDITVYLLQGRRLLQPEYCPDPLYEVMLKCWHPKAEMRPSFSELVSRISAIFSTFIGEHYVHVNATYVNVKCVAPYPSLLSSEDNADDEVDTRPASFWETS

[19] = molecular target: Hepatocyte growth factor receptor (Homo sapiens) (UniProt P08581); settings: at 1 µM
[20] = molecular target: T2, Muscle, skeletal receptor tyrosine-protein kinase (Homo sapiens) (UniProt O15146); settings: at 0.1 µM;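 further: values are mean inhibition of MuSK from the GSK PKIS kinase screening panel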
T2 sequence (whole entry): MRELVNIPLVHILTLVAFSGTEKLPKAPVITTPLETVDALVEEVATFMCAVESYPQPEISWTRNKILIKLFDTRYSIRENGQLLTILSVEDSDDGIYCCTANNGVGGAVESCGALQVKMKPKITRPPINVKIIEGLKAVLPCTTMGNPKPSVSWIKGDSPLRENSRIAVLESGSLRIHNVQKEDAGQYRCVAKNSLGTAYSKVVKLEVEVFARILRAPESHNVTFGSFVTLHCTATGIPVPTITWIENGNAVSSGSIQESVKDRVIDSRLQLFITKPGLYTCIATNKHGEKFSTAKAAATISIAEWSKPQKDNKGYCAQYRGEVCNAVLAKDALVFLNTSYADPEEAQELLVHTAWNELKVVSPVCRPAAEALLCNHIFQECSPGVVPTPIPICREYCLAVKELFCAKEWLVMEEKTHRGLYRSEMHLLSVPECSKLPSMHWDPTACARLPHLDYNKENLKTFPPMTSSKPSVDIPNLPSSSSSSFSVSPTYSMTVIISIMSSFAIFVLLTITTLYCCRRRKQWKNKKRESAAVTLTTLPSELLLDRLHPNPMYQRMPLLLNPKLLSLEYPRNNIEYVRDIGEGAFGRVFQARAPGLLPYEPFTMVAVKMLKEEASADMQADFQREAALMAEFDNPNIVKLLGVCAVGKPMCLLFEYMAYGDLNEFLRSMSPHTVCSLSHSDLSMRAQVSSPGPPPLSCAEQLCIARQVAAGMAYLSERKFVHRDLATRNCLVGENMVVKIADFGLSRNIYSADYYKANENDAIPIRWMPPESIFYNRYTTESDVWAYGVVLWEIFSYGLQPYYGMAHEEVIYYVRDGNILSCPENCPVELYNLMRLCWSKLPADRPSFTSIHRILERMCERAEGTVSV

Sequence of Mast/stem cell growth factor receptor Kit (Homo sapiens), P10721 [D816V] (P10721 whole entry D816V): as the sequence (P10721 whole entry V560G) above, with G560V, D816V counted along it
Sequence of Mast/stem cell growth factor receptor Kit (Homo sapiens), P10721 [T670I] (P10721 whole entry T670I): as the sequence (P10721 whole entry V560G) above, with G560V, T670I counted along it
Sequence of Mast/stem cell growth factor receptor Kit (Homo sapiens) (P10721 whole entry): as the sequence (P10721 whole entry V560G) above, with G560V counted along it

SMILES	inhibition [1]	inhibition [2]	inhibition [3]	inhibition [4]	inhibition [5]	inhibition [6]	inhibition [7]	inhibition [8]	inhibition [9]	inhibition [10]	inhibition [11]	inhibition [12]	inhibition [13]	inhibition [14]	inhibition [15]	inhibition [16]	inhibition [17]	inhibition [18]	inhibition [19]	inhibition [20]
CCOc1nccc2c1nc(-c1nonc1N)n2CC	10.2%	-2.27%	3.77%	4.03%	6.04%	4.82%	7.59%	1.92%	3.61%	1.89%	2.99%	3.8%	6.05%	2.33%	4.84%	3.54%	6.08%	4.49%	11.2%	3.26%
Cc1ccc2c(-c3ccnc(Nc4ccc5c(c4)OCCO5)n3)c(-c3ccc(C(F)(F)F)cc3)nn2n1	2.39%	-1.16%	0.16%	-0.41%	-0.07%	0.29%	0.88%	1.9%	8.08%	0.85%	1.95%	2.2%	6.17%	1.57%	4.82%	-0.17%	0.27%	6.93%	1.74%	-0.62%
CN1CCN(C(=O)c2ccc(NC(=O)Nc3ccc(N(C)c4ccnc(Nc5ccc(CS(C)(=O)=O)cc5)n4)cc3)cc2)CC1	88.5%	1.27%	2.73%	10.6%	58.7%	75.1%	93.2%	5.01%	23.9%	2.61%	10.7%	2.45%	19.7%	1.67%	18.1%	12.8%	52.3%	45.6%	77.4%	5.5%
COc1cc2ncnc(Nc3ccc(C)c(O)c3)c2cc1OC	40.5%	44%	88.3%	3.54%	2.94%	5.53%	35.8%	25%	72.2%	6.58%	24.8%	39.7%	83.9%	32.6%	80.8%	2.64%	4.97%	1.61%	9.16%	0.51%
C[C@@H](Oc1cc(-n2cnc3ccc(OC[C@@H](O)CO)cc32)sc1C(N)=O)c1ccccc1Cl	4.68%	-3.17%	1.58%	-1.2%	0.87%	3.36%	2.13%	1.2%	6.12%	-0.43%	3.54%	-0.6%	3.84%	-0.83%	2.72%	5.8%	3.84%	-4.12%	-4.35%	9.09%
COC(=O)c1cncc(/C=C/c2c(C)cc(O)cc2C)c1	83.5%	4.37%	7.02%	2.73%	0.94%	4.65%	41.8%	5.78%	30.5%	3.77%	4.87%	12.3%	46.2%	7.81%	41.9%	0.09%	2.53%	1.79%	11.5%	2.48%
Cc1ccc2c(-c3ccnc(Nc4cccc(C(F)(F)F)c4)n3)c(-c3ccccc3)nn2n1	47.6%	0.01%	6.47%	2.51%	3.44%	2.8%	10.7%	8.54%	42%	4.14%	2.99%	12.6%	53%	8.81%	47.8%	4.49%	20%	13.9%	10.4%	4.93%
CCS(=O)(=O)c1ccc(OC)c(Nc2ncc(-c3cccc(OC)c3)o2)c1	97%	0.77%	7.53%	10.8%	67.6%	3.11%	38.3%	11.7%	47.6%	1.67%	3.16%	20.2%	68.2%	15.9%	63.6%	2.42%	7.73%	-0.79%	2.24%	4.87%
CN(c1ccc(NC(=O)Nc2ccc(OC(F)(F)F)cc2)cc1)c1ccnc(Nc2cccc(S(N)(=O)=O)c2)n1	95.3%	3.73%	2.45%	22.9%	89.9%	37.6%	93.4%	33.7%	80.1%	2.69%	6.43%	39.9%	83.2%	37.1%	83.6%	5.5%	49.2%	34.4%	64.9%	8.36%
CS(=O)(=O)CCNCc1nc(-c2ccc3ncnc(Nc4ccc(OCc5cccc(C(F)(F)F)c5)cc4)c3c2)cs1	12.8%	-0.14%	1.52%	-0.86%	3.13%	0.77%	6.02%	2.25%	6.83%	3.1%	3.87%	2.63%	2.07%	2.44%	1.23%	3.74%	5.41%	4.81%	2.51%	1.29%
COc1cccc(-n2ncc3c(N/N=C/c4ccc(S(C)(=O)=O)cc4)ncnc32)c1	61.6%	1.61%	9.23%	7.49%	44.8%	1.83%	7.89%	37.7%	73.9%	1.43%	2.05%	54.1%	76.5%	48.1%	73.3%	6.96%	28.3%	14.5%	47.6%	12.1%
NC(=O)c1cccc(Nc2nccc(Nc3cccc(F)c3)n2)c1	82.6%	-0.14%	2.14%	0.52%	7.62%	2.06%	32.6%	2.44%	15%	0.75%	6.92%	3.6%	36.1%	2.42%	30.6%	0.08%	4.99%	7.98%	9.64%	0.8%
c1ccc(Nc2ncc(-c3ccccc3)o2)cc1	88.1%	1.88%	3.71%	4.48%	40%	1.47%	50.4%	3.52%	10.9%	6.86%	6.52%	5.9%	9.62%	4.91%	7.76%	2.15%	2.41%	3.87%	6.02%	3.65%

Reference: ChEMBL document CHEMBL1961873, “Compounds: GSK PKIS; Assays: Nanosyn kinase panel” (2012)
